# Laboratory results taken from ChEMBL document CHEMBL3988442, “University of Dundee, Small-Polar-MMV Screening Library” (2021).
# Hit rate of the full screen: of about 66,000 compounds, about 960 (1.5%) showed an effect of 50% or more. For the sample, strong results were picked, then their nearest neighbours and some compounds at random.
# Tested on: Trypanosoma brucei
# Assay: Trypanosoma brucei 72 hour study
# Assay type: functional, organism-based
# Set-up: scale not given: in the data most compounds retested in dose-response had high values
structure (smiles),measurement,setting,value
CCc1ccc(C(=O)Nc2ccc3c(c2)N(C)CCN(C)C3)o1,Percent Effect,"30 µM, 30.03 µM",-2.445%
CCN1CCOCC2(CCCN(C(=O)c3ccccc3F)C2)C1.O=C(O)C(F)(F)F (centres undefined),Percent Effect,"30.3 µM, […]",-73.72%
CO[C@H]1CC[C@H]2[C@H]1OCCN2Cc1ccc(F)c(F)c1.O=C(O)C(F)(F)F,Percent Effect,"30.3 µM, […]",-36.53%
CCN1CC2(CC1=O)CN(Cc1cnn(C)c1)CCN(C(=O)N(C)C)C2.O=C(O)C(F)(F)F (centres undefined),Percent Effect,"30 µM, 30.03 µM",-27.29%
CC(=O)NCC1CCN(C(=O)c2c(C)[nH]c3ccc(Cl)cc23)CC1,Percent Effect,"30.3 µM, […]",4.898%
C[C@@H](CO)Nc1nccc(-c2cnc3sc(Cl)cn3c2=O)n1,Percent Effect,"30.3 µM, […]",8.201%
CCc1nc(C)c(C(=O)NCC2COc3cc(OC)ccc3C2)o1 (centres undefined),Percent Effect,"30 µM, 30.03 µM",22.43%
O=C1CCCCN1CCc1nc(-c2cccnn2)no1,Percent Effect,"30 µM, 30.03 µM",-7.651%
CC(C)CNC(=O)[C@H]1C[C@@H]2CN(C(=O)NCCc3ccccc3)C[C@H]1O2,Percent Effect,"30 µM, 30.03 µM",5.175%
O=S1(=O)CCC(S(=O)(=O)c2cccc(S(=O)(=O)N3CCOCC3)c2)C1 (centres undefined),Percent Effect,"30 µM, 30.03 µM",-4.748%
Fc1cccc(CN2CCC[C@H](Cn3nnc(-c4ccccn4)n3)C2)c1,Percent Effect,"30.3 µM, […]",-22.29%
Fc1ccccc1CN1CCC[C@H](Cn2nnc(-c3cccs3)n2)C1,Percent Effect,"30.3 µM, […]",82.08%
Fc1ccccc1CN1CCC[C@@H](Cn2nnc(-c3cccs3)n2)C1,Percent Effect,"30.3 µM, […]",-5.522%
COc1cccc(CN2CCCC3(CCN(C(=O)N4CCCC4)C3)C2)c1.O=C(O)C(F)(F)F (centres undefined),Percent Effect,"30.3 µM, […]",-29.29%
COCCC1(C(=O)O)CCCN(C(=O)c2cc(Cl)ccc2F)C1 (centres undefined),Percent Effect,"30.3 µM, […]",-11.98%
COc1ccc(-n2cnnc2SCC(=O)N(C)C(C)C)cn1,Percent Effect,"30 µM, 30.03 µM",19.1%
COc1ccc(-n2cnnc2SCC(=O)NC(C)C)cn1,Percent Effect,"30 µM, 30.03 µM",21.81%
CCC(C)Sc1nncn1-c1ccc(OC)nc1 (centres undefined),Percent Effect,"30 µM, 30.03 µM",74.74%
CCOC(=O)[C@]12CCCN(Cc3cccs3)C[C@H]1CN(C(C)=O)C2.O=C(O)C(F)(F)F,Percent Effect,"30.3 µM, […]",-10.51%
Cn1cc(N2Cc3nc(N4CCOCC4)ncc3C2=O)cn1,Percent Effect,"30.3 µM, […]",-24.66%
Cc1cc(C)n(-c2ccc(CNCc3cccc(C#N)c3)cn2)n1,Percent Effect,"30.3 µM, […]",62.16%
Cc1cc(C)n(-c2ccc(CNCc3ccc(OC(C)C)cc3)cn2)n1,Percent Effect,"30 µM, 30.03 µM",-15.45%
Cc1cc(C)n(-c2ccc(CNCc3ccc(F)cc3F)cn2)n1,Percent Effect,"30.3 µM, […]",61.76%
COc1cc(CNCc2ccc(-n3nc(C)cc3C)nc2)cc(OC)c1,Percent Effect,"30.3 µM, […]",5.745%
CNC(=O)COc1ccc(CNCc2ccc(F)cc2F)cc1,Percent Effect,"30 µM, 30.03 µM",4.908%
COc1ccc(C)cc1CNCc1ccc(-n2nc(C)cc2C)nc1,Percent Effect,"30 µM, 30.03 µM",-31.15%
Cc1cc(C)n(-c2ccc(CNCc3ccc(C)o3)cn2)n1,Percent Effect,"30.3 µM, […]",8.783%
Cc1ccc(CNCc2ccc(-n3nc(C)cc3C)nc2)cc1,Percent Effect,"30 µM, 30.03 µM",-12.87%
Cc1cc(C)n(-c2ccc(CNCc3ccc(F)c(F)c3)cn2)n1,Percent Effect,"30.3 µM, […]",53.31%
CCn1cc(-c2c(C)c(C3CCOC(C)(C)C3)nc(N)c2C#N)cn1 (centres undefined),Percent Effect,"30 µM, 30.03 µM",-13.96%
Cc1ccc(C(=O)N2CCC3(CC2)CCN(Cc2ccccn2)C3=O)o1.O=C(O)C(F)(F)F,Percent Effect,"30 µM, 30.03 µM",-16.24%
CCOCC(=O)N1CCOCC2(CCN(c3ncccn3)C2)C1.O=C(O)C(F)(F)F (centres undefined),Percent Effect,"30.3 µM, […]",-43.52%
Cc1cc(NC(=O)N(CCO)Cc2ccsc2)no1,Percent Effect,"30.3 µM, […]",3.821%
Cc1nc(CN2CC[C@@H]3O[C@@H](C(=O)N4CCOCC4)C[C@@H]32)cs1.O=C(O)C(F)(F)F,Percent Effect,"30.3 µM, […]",-22.53%
CN(CCOc1cccc(S(C)(=O)=O)c1)c1ccccc1,Percent Effect,"30 µM, 30.03 µM",-2.31%
CCC(CNc1ncnc2oc(C)nc12)Cc1ccccc1 (centres undefined),Percent Effect,"30.3 µM, […]",10.79%
CCCOc1ccc(Cl)cc1CNc1ncnc2oc(C)nc12,Percent Effect,"30.3 µM, […]",18.57%
CCCOc1ccccc1CCCNc1ncnc2oc(C)nc12,Percent Effect,"30.3 µM, […]",99.92%
CC(=O)N1CCN(Cc2ccsc2)CC2(CC(=O)N(C)C2)C1.O=C(O)C(F)(F)F (centres undefined),Percent Effect,"30.3 µM, […]",-65.69%
O=C(c1cc(Cl)c[nH]c1=O)N1C[C@@H]2CC[C@H](C1)N(Cc1ccccc1)C2,Percent Effect,"30 µM, 30.03 µM",-61.83%
CC(=O)N1N=C(COc2ccc(Cl)cc2)OC1c1ccccc1 (centres undefined),Percent Effect,"30 µM, 30.03 µM",-14.14%
CC(C)c1cc(NC(=O)c2ccc(NC3CC3)nc2)[nH]n1,Percent Effect,"30 µM, 30.03 µM",40.22%
CC(C)c1cc(NC(=O)c2ccncc2)[nH]n1,Percent Effect,"30.3 µM, […]",16.87%
same,Percent Effect,"10 mM, 10 mM as filed; unlikely as a test dose",-12.06%
CC(C)c1cc(NC(=O)c2cccnc2)[nH]n1,Percent Effect,"30.3 µM, […]",11.06%
same,Percent Effect,"10 mM, 10 mM as filed; unlikely as a test dose",-25.28%
Cc1ccc(CC(=O)NCC(O)c2cc(Cl)cc(Cl)c2)cn1 (centres undefined),Percent Effect,"30 µM, 30.03 µM",-24.81%
Cc1ccc(C(=O)Nc2cc(C(C)C)n[nH]2)cn1,Percent Effect,"30 µM, 30.03 µM",54.96%
CC(C)c1cc(NC(=O)c2ccc([S+]([O-])C(C)C)cc2)[nH]n1 (centres undefined),Percent Effect,"30.3 µM, […]",80.42%
same,Percent Effect,"10 mM, 10 mM as filed; unlikely as a test dose",77.43%
CC(C)c1cc(NC(=O)Cn2cnc3ccccc3c2=O)[nH]n1,Percent Effect,"30 µM, 30.03 µM",1.416%
CC(C)c1cc(NC(=O)c2ccc(C(=O)NC(C)(C)C)cc2)[nH]n1,Percent Effect,"30 µM, 30.03 µM",33.13%
Cc1ccc(CC(=O)Nc2cc(C(C)C)n[nH]2)cn1,Percent Effect,"30.3 µM, […]",101.5%
same,Percent Effect,"10 mM, 10 mM as filed; unlikely as a test dose",101.9%
NCc1cnn(-c2ccccc2C(=O)NCc2ccccn2)c1,Percent Effect,"30.3 µM, […]",5.478%
O=C(O)C(F)(F)F.O=C1CC2(CCN(Cc3ccco3)C2)CN1c1ccc2c(c1)OCO2 (centres undefined),Percent Effect,"30 µM, 30.03 µM",43.65%
CN(C)C(=O)CN1C(=O)CCC12CCN(Cc1cccn1C)CC2.O=C(O)C(F)(F)F,Percent Effect,"30.3 µM, […]",-2.653%
COc1ccc([C@@H]2CN(C(=O)CCC(F)(F)F)C[C@H]2NC(C)=O)cc1,Percent Effect,"30 µM, 30.03 µM",98.96%
COc1ccc([C@@H]2CN(C(=O)CS(C)(=O)=O)C[C@H]2NC(C)=O)cc1,Percent Effect,"30 µM, 30.03 µM",-86.91%
CCOCC(=O)N1C[C@@H](NC(C)=O)[C@H](c2ccc(OC)cc2)C1,Percent Effect,"30 µM, 30.03 µM",-1.358%
COc1cccc(CN2CCCC3(CCN(C(=O)c4ccco4)C3)C2)c1 (centres undefined),Percent Effect,"30.3 µM, […]",7.427%
Cc1cc(C)n(C2CN(CC(=O)N(C)Cc3ccsc3)C2)n1,Percent Effect,"30 µM, 30.03 µM",62.05%
Cc1cc(C)n(C2CN(CC(=O)N(C)Cc3cnn(C)c3)C2)n1,Percent Effect,"30 µM, 30.03 µM",17.09%
COc1cccc(CN(C)C(=O)CN2CC(n3nc(C)cc3C)C2)c1,Percent Effect,"30 µM, 30.03 µM",1.154%
